APP 5UTR inh = APP translation inhibition; SH-SY5Y APP 5'UTR-luciferase reporter, luminescence; inhibition, % at 2 µM; 0.82% of 190,000 active; AID 1285;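 active means inhibition above a set limit, derived from the sample mean plus 3 SD, cut at about 45% in these data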
KLF5 inh = kruppel-like factor 5 inhibition | DLD-1 KLF5 promoter-luciferase reporter, luminescence | inhibition, % at 5 µM | 0.23% of 290,000 active;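 active means inhibition above a per-plate limit of that plate's mean compound inhibition plus 3 SD, cut at about 60% in these data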;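 further: 0% = DMSO wells and 100% = LY294002 at 200 µM; higher means less KLF5 promoter-driven luciferase light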
aSyn 5UTR inh = 5' untranslated region of α-synuclein, MLPCN primary screen; inhibition, % (tested at 7.5 µM); 0.82% of 300,000 active; alpha-synuclein 5'UTR reporter, inhibitor activity; in the data active means inhibition above about 60%;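 further: H4 neuroglioblastoma cells stably carrying SNCA 5'UTR luciferase fusion; 0% = DMSO wells and 100% = positive control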
IEC-6 tox = kills IEC-6 intestinal cells in KLF5 counter-screen; 0.78% of 290,000 active; AID 1825; inhibition, % at 5 µM; IEC-6 cytotoxicity, luminescence viability; in the data active means inhibition above about 22%;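 further: 0% = plate median of test compound wells and 100% = cytotoxic reference compound wells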
BaF3 tox = counter-screen for JAK2V617F inhibitors: parental Ba/F3 viability inhibitors; AID 1486; CellTiter-Glo ATP luminescence; inhibition, % at 5.6 µM; 1.1% of 220,000 active;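 active means inhibition above a per-campaign cutoff, the mean inhibition of all tested compounds plus 3 SD, cut at about 27% in these data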;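 further: 0% = DMSO wells and 100% = JAK Inhibitor I control wells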
Ba/F3 V617F tox = reduce viability of Ba/F3 cells dependent on JAK2V617F; Ba/F3 EpoR-JAK2V617F viability, ATP luminescence; inhibition, % at 5.6 µM; 1.1% of 220,000 active; AID 1446;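 active means inhibition above the campaign mean plus 3 SD over all tested compounds, cut at about 24% in these data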;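 further: cytokine-independent growth of Ba/F3 cells driven by EpoR plus mutant JAK2; 0% = DMSO-treated cells and 100% = JAK inhibitor I control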
* marks the source's active call; other numbers are inactive results. Most compounds without a hit are left out; they make up all but 2.2% or so of the library.

Results for COc1cccc(C2Nc3ccccc3C(=O)N2Cc2ccccc2)c1 (stereo not drawn) ?
aSyn 5UTR inh: 79*

What do the screens show for `COc1ccc(S(=O)(=O)NCC(c2ccc(C)cc2)N2CCN(C)CC2)cc1` (stereo not drawn)?
aSyn 5UTR inh: -5

What do the screens show for `O=C(CCCOc1ccccc1)N1CCCCC1`?
APP 5UTR inh: -103; KLF5 inh: -44; aSyn 5UTR inh: 71*; IEC-6 tox: -3; BaF3 tox: 5; Ba/F3 V617F tox: 2

How did CC(C)(C)c1nnc(N/N=C/c2cc(Br)ccc2O)n(N)c1=O do in these assays?
APP 5UTR inh: 80*; KLF5 inh: 9; aSyn 5UTR inh: 116*; IEC-6 tox: -3; BaF3 tox: 1; Ba/F3 V617F tox: 0

What do the screens show for `COc1ccc(-c2oc3ncn(CCN4CCOCC4)c(=N)c3c2-c2ccc(OC)cc2)cc1`?
APP 5UTR inh: 11; KLF5 inh: 3; aSyn 5UTR inh: 74*; IEC-6 tox: -6; BaF3 tox: 0; Ba/F3 V617F tox: -7

What do the screens show for `COc1ccc(NC(=O)c2ccc(N3C(=O)C4CC=C(C)CC4C3=O)cc2)c(OC)c1` (stereo not drawn)?
KLF5 inh: -23; aSyn 5UTR inh: 37; IEC-6 tox: 21

Results for COc1ccc(-c2coc3cc4oc(=O)c5ccccc5c4cc23)cc1F ?
APP 5UTR inh: 96*; KLF5 inh: -36; aSyn 5UTR inh: 81*; IEC-6 tox: -1; BaF3 tox: 1; Ba/F3 V617F tox: -3

What do the screens show for `COc1cc(/C=C2/NC(=O)N(Cc3ccccc3F)C2=O)ccc1O`?
APP 5UTR inh: 36; KLF5 inh: -15; aSyn 5UTR inh: -3; IEC-6 tox: 4; BaF3 tox: 65*; Ba/F3 V617F tox: 85*

Results for O=c1[nH]cc(F)c(=O)[nH]1 ?
APP 5UTR inh: 6; KLF5 inh: 46; aSyn 5UTR inh: -31; IEC-6 tox: 86*; BaF3 tox: 83*; Ba/F3 V617F tox: 86*

How did O=C(COC(=O)CNC(=O)c1ccc(Cl)cc1)Nc1ccc(Cl)cc1C(F)(F)F do in these assays?
APP 5UTR inh: 3; KLF5 inh: -3; aSyn 5UTR inh: -3; IEC-6 tox: -3; BaF3 tox: 4; Ba/F3 V617F tox: 2

What do the screens show for `COc1ccc(N2CCN(C(=O)CCCn3nnnc3CN3CCOCC3)C(C)C2)cc1` (stereo not drawn)?
KLF5 inh: -6; aSyn 5UTR inh: 10; IEC-6 tox: 1

How did Cc1cc(N2CCN(C)CC2)ccc1NC(=O)c1c2c(nc3ccccc13)CCN(Cc1ccccc1)C2 do in these assays?
APP 5UTR inh: 12; KLF5 inh: 2; aSyn 5UTR inh: 92*; IEC-6 tox: 3; BaF3 tox: 7; Ba/F3 V617F tox: 10

What do the screens show for `CCOc1cc(/C=C\[N+](=O)[O-])ccc1OCC(=O)N1CCOCC1`?
APP 5UTR inh: 31; KLF5 inh: -34; aSyn 5UTR inh: -5; IEC-6 tox: 2; BaF3 tox: 4; Ba/F3 V617F tox: 1

What do the screens show for `CN1CCN(C(=O)/C(=C/c2cccc([N+](=O)[O-])c2)NC(=O)c2ccccc2)CC1`?
KLF5 inh: -21; aSyn 5UTR inh: 16; IEC-6 tox: -1

How did CCc1ccc(/C(C)=N/NC(=O)c2ccccn2)cc1 do in these assays?
APP 5UTR inh: 13; KLF5 inh: -5; aSyn 5UTR inh: -35; IEC-6 tox: 0; BaF3 tox: 6; Ba/F3 V617F tox: -4

How did O=C(CNC(=O)c1ccccc1Br)N/N=C/c1cc(Br)ccc1O do in these assays?
APP 5UTR inh: 32; KLF5 inh: -3; aSyn 5UTR inh: 70*; IEC-6 tox: -2; BaF3 tox: 3; Ba/F3 V617F tox: -1

How did CCC(C(=O)Nc1cc(Cl)c(OC)cc1OC)c1ccccc1 (stereo not drawn) do in these assays?
APP 5UTR inh: 0; KLF5 inh: 0; aSyn 5UTR inh: -7; IEC-6 tox: 3; BaF3 tox: 8; Ba/F3 V617F tox: 1

Results for Cc1[nH]nc2c1C(c1ccccn1)N(c1ccc(Br)cc1)C2=O (stereo not drawn) ?
APP 5UTR inh: 3; KLF5 inh: -3; aSyn 5UTR inh: 0; IEC-6 tox: -1; BaF3 tox: 95*; Ba/F3 V617F tox: -2

How did CCCC[C@@H]1CNCCN1CC1(c2ccccc2)CC1 do in these assays?
aSyn 5UTR inh: 6

How did CC1(C)C(=O)Nc2ccccc2N1C(=O)Cn1ncc(Cl)c(Cl)c1=O do in these assays?
KLF5 inh: 1; aSyn 5UTR inh: -167; IEC-6 tox: 4; BaF3 tox: 31*; Ba/F3 V617F tox: 9

What do the screens show for `CCC1=Nc2cc(C(=O)NCCN3CCOCC3)ccc2Sc2ccccc21`?
KLF5 inh: -23; aSyn 5UTR inh: 3; IEC-6 tox: -1

What do the screens show for `O=C1c2ccccc2NC(c2ccccc2)N1Cc1ccccc1` (stereo not drawn)?
aSyn 5UTR inh: -17

Results for COc1ccc(C(=O)N2CCn3c2nc2ccccc23)cc1 ?
APP 5UTR inh: -17; KLF5 inh: -73; aSyn 5UTR inh: -108; IEC-6 tox: 0; BaF3 tox: 5; Ba/F3 V617F tox: 0

How did CCc1nnc(NC(=O)CSc2nc3ccccc3o2)s1 do in these assays?
APP 5UTR inh: 47*; KLF5 inh: -23; aSyn 5UTR inh: -1; IEC-6 tox: 2; BaF3 tox: 3; Ba/F3 V617F tox: -1

Results for CC/C(C)=N\Nc1nc(-c2cc3cc(OC)ccc3oc2=O)cs1 ?
KLF5 inh: -54; aSyn 5UTR inh: -119; IEC-6 tox: -5; BaF3 tox: 0; Ba/F3 V617F tox: -2

Results for COc1ccc(-n2ncc3c2CC(C)(C)CC3NC(=O)c2ccoc2C)cc1 (stereo not drawn) ?
KLF5 inh: -41; aSyn 5UTR inh: 1; IEC-6 tox: -2

What do the screens show for `COc1cccc(-c2cc(=O)c3cc(NC(=O)c4ccccc4)ccc3[nH]2)c1`?
APP 5UTR inh: 87*; KLF5 inh: -14; aSyn 5UTR inh: 82*; IEC-6 tox: 5; BaF3 tox: 5; Ba/F3 V617F tox: -2

How did C=CCN(C(=O)CC(NC(C)=O)c1ccccc1)c1nc(-c2ccc(S(C)(=O)=O)cc2)cs1 (stereo not drawn) do in these assays?
KLF5 inh: -26; aSyn 5UTR inh: -41; IEC-6 tox: 4

What do the screens show for `Cc1ccc(OCC(=O)NNC(=O)Cc2ccc(S(=O)(=O)N3CCOCC3)s2)cc1`?
aSyn 5UTR inh: 14

What do the screens show for `O=C(NCc1ccco1)C(c1ccc(F)cc1)N(C(=O)Cc1cccs1)c1cccnc1` (stereo not drawn)?
APP 5UTR inh: 11; KLF5 inh: -10; aSyn 5UTR inh: -1; IEC-6 tox: -3; BaF3 tox: 5; Ba/F3 V617F tox: 0

What do the screens show for `O=C(OCCN1C(=O)c2cccc3c(N4CCOCC4)ccc(c23)C1=O)c1cc(Cl)cc(Cl)c1`?
APP 5UTR inh: 88*; KLF5 inh: -21; IEC-6 tox: -9; BaF3 tox: 6; Ba/F3 V617F tox: 2
